# Source: PubChem BioAssay (EPA / NIEHS)
# Records with an inconclusive call do not appear. Active and inactive are the calls of the source. Rule for the calls, unless noted: active = hit-call score of the fitted dose curve at least 0.9, where 1 is the maximum; inactive = score below 0.9.
# Key:
# [1] = CCTE_Deisenroth_5AR_NBTE_donor: CCTE's 5alpha-reductase NanoBRET Target Engagement Assay […], Deisenroth Lab (AID 2284319); conditions: actives raise or lower the signal
# Summary of the method: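 HEK293T cells were reverse transfected with an SRD5A2-NanoLuc vector for 20 h, exposed to test chemical (8 points, 10 nM - 29.9 uM) for 3 h, then testosterone tracer for 2 h more. Donor luminescence (460 nm) was read; bidirectional fit versus DMSO.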
# [2] = CCTE_Deisenroth_5AR_NBTE_acceptor: CCTE's 5alpha-reductase NanoBRET Target Engagement Assay - Autofluorescence Screen, Deisenroth Lab (AID 2284321); conditions: actives raise or lower the signal;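 note: compound fluorescence in the acceptor channel under 460 nm excitation flags autofluorescence artifacts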
# Summary of the method: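 Autofluorescence counter-screen: chemicals at an assumed nominal 100 uM in DMSO were scanned in three independent runs with 460 nm excitation. Gain or loss of acceptor signal was fitted bidirectionally against DMSO.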
# SRD5A2 (gene 6716) = assay: CCTE_Deisenroth_5AR_NBTE_ratio: CCTE's 5alpha-reductase NanoBRET Target Engagement Assay - Ratio, Deisenroth Lab (AID 2284322); conditions: actives raise or lower the signal
# Summary of the method: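 Reverse-transfect HEK293T with pNLF1-C-SRD5A2, express 20 h. Pre-incubate cells with chemical 3 h (8-point series, 10 nM - 29.9 uM, duplicate). Add testosterone tracer, 2 h more. Add substrate/inhibitor, read donor and acceptor emission.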
# [3] = TAMU_PeakParms_SingleDonor1434_Asystole: Texas A&M University (TAMU) 1.5-hr Human Induced Pluripotent Stem Cell (iPSC)-derived Cardiomyocytes Calcium (Ca+2) Flux Assay for Cardiotoxicity: Asystole (quiescence of beating) (AID 2284328; active = hit-call score of the fitted dose curve at least 0.9, where 1 is the maximum)
# Summary of the method: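 Human iPSC-derived cardiomyocytes (donor 1434) were exposed to 0.2, 1, 10 and 100 uM compound in 0.5% DMSO for 90 min at 37C. Ca2+-dye fluorescence gave average peak frequency; POD is EC95, a 95% beat-rate drop versus DMSO.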
# CD69, CD69 (gene 969) = assay: BSK_LPS_CD69: BioMAP Diversity Plus: LPS Assay for CD69 Biomarker Activity (AID 2284303); conditions: primary human HUVEC with PBMC
# Summary of the method: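 Human umbilical vein endothelial cells co-cultured with PBMC under LPS stimulation, chemical exposure 24 h; cell-surface CD69 measured by ELISA and fitted in the positive direction versus DMSO.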
# [4] = IUF_NPC2a_radial_glia_migration_120hr: Leibniz Research Institute for Environmental Medicine (IUF) 120-hour Neural Progenitor Cell Migration Assay for Radial Glia Migration (NPC2a) (AID 2284298)
# Summary of the method: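 Human fetal-cortex neural progenitor spheres (0.3 mm) plated on poly-D-lysine/laminin in N2 differentiation medium, exposed 120 h at 37C with half-medium renewal at day 3. Radial glia migration distance (um) measured from Hoechst-stained nuclei images; DMSO baseline.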
# [5] = IUF_NPC2a_radial_glia_migration_72hr: Leibniz Research Institute for Environmental Medicine (IUF) 72-hour Neural Progenitor Cell Migration Assay for Radial Glia Migration (NPC2a) (AID 2284299)
# Summary of the method: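 Human fetal cortex (GW 16-19) neural progenitor spheres, 0.3 mm, plated on poly-D-lysine/laminin in N2 differentiation medium with compound from day 0. Radial glia migration distance (um, sphere core edge to migration edge) measured manually in four directions on 72 h brightfield images; well mean used.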
# [6] = IUF_NPC2b_neuronal_migration_120hr: Leibniz Research Institute for Environmental Medicine (IUF) 120-hour Neural Progenitor Cell Migration Assay for Neuron Migration (NPC2b) (AID 2284300)
# Summary of the method: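 0.3 mm hNPC spheres on poly-D-lysine/laminin in N2 differentiation medium exposed 120 h, half-medium refresh day 3; 7 concentrations, DMSO max 0.1%. Neuron (TUBB3) distance from sphere core by ICC imaging, normalised to radial glia migration.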
# [7] = IUF_NPC3_neuronal_differentiation_120hr: Leibniz Research Institute for Environmental Medicine (IUF) 120-hour Neuronal Differentiation Assay (NPC3) (AID 2284301)
# Summary of the method: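 Primary human fetal neural progenitor spheres (GW 16-19, 0.3 mm) plated on poly-D-lysine/laminin in N2 medium, exposed from day 0 for 120 h with half-medium refresh at day 3. TUBB3+ cells as percent of Hoechst nuclei in migration area; DMSO baseline.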
# [8] = IUF_NPC4_neurite_length_120hr: Leibniz Research Institute for Environmental Medicine (IUF) 120-hour Neuronal Morphology Assay for Neurite Length (NPC4) (AID 2284302)
# Summary of the method: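 Human fetal cortex (GW 16-19) neural progenitor spheres, 0.3 mm, were plated on poly-D-lysine/laminin in N2 differentiation medium and exposed from day 0 for 120 h, half-feeding at day 3. Mean TUBB3+ neurite length (µm) came from skeletonized images, relative to DMSO.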
# [9] = IUF_NPC2-5_cytotoxicity_72hr: Cytotoxicity Assessment at 72 hours in the Leibniz Research Institute for Environmental Medicine (IUF) Neural Progenitor Cell Migration and Differentiation Assay for Cytotoxicity (NPC2-5) (AID 2284306; active = hit-call score of the fitted dose curve at least 0.9, where 1 is the maximum;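 note: LDH release into supernatant measured by resorufin fluorescence marking membrane damage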)
# Summary of the method: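 Human fetal (GW 16-19) neural progenitor spheres, 0.3 mm, plated on poly-D-lysine/laminin in N2 differentiation medium and exposed from day 0 to 7 concentrations plus solvent control (DMSO ≤0.1%). LDH-dependent resazurin-to-resorufin fluorescence in supernatant at 72 h.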
# [10] = IUF_NPC2-5_cytotoxicity_120hr: Cytotoxicity Assessment at 120 hours in the Leibniz Research Institute for Environmental Medicine (IUF) Neural Progenitor Cell Migration and Differentiation Assay (NPC2-5) (AID 2284307; active = hit-call score of the fitted dose curve at least 0.9, where 1 is the maximum)
# Summary of the method: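 Human fetal (GW 16-19) neural progenitor spheres (0.3 mm) plated on poly-D-lysine/laminin in N2 differentiation medium, exposed 120 h with half-medium renewal at day 3; 7 concentrations plus solvent control, DMSO ≤0.1%. LDH release in supernatant read by resorufin fluorescence.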
# [11] = IUF_NPC2-5_cell_number_120hr: Cell Number Assessment at 120 hours in the Leibniz Research Institute for Environmental Medicine (IUF) Neural Progenitor Cell Migration and Differentiation Assay (NPC2-5) (AID 2284308);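 note: count of Hoechst-stained nuclei in migration zone around plated human neural progenitor spheres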
# Summary of the method: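 Human fetal neural progenitor spheres (0.3 mm) plated on poly-D-lysine/laminin in N2 differentiation medium, exposed five days across 7 concentrations with half-medium refresh at day 3. Hoechst-positive nuclei counted in migration area at 120 h, relative to DMSO.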
# [12] = IUF_NPC2-5_viability_120hr: Viability Assessment at 120 hours in the Leibniz Research Institute for Environmental Medicine (IUF) Neural Progenitor Cell Migration and Differentiation Assay (NPC2-5) (AID 2284312)
# Summary of the method: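 Human fetal (GW 16-19) neural progenitor spheres of 0.3 mm were plated on poly-D-lysine/laminin in N2 differentiation medium and exposed from day 0 for 120 h, with half-medium refresh at day 3. Viability was read as alamar blue resazurin-to-resorufin fluorescence against DMSO.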
# [13] = CCTE_Mundy_HCI_iCellGluta_NOG_NeuriteLength: CCTE's Neurite Outgrowth Assay in iCellGluta cells for Neurite Length, Mundy Lab (AID 2284318; active = hit-call score of the fitted dose curve at least 0.9, where 1 is the maximum)
# Summary of the method: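 Automated high-content imaging of betaIII-tubulin (Alexa Fluor-488) and Hoechst-stained cells gave neurite length, normalized to the DMSO baseline.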
# [14] = IUF_NPC5_oligodendrocyte_differentiation_120hr: Leibniz Research Institute for Environmental Medicine (IUF) 120-hour Oligodendrocyte Differentiation Assay (NPC5) (AID 2284304; active = hit-call score of the fitted dose curve at least 0.9, where 1 is the maximum;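 note: primary human fetal neural progenitor spheres plated to migrate and differentiate; share of O4-positive cells among Hoechst nuclei found by CNN image analysis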)
# Summary of the method: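 Human fetal neural progenitor spheres (0.3 mm) plated on poly-D-lysine/laminin in N2 differentiation medium and exposed for 120 h at 7 concentrations, with half-medium renewal at day 3. O4-positive cells identified by CNN, expressed as percent of Hoechst nuclei.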
# [15] = IUF_NPC4_neurite_area_120hr: Leibniz Research Institute for Environmental Medicine (IUF) 120-hour Neuronal Morphology Assay for Neurite Area (NPC4) (AID 2284305; active = hit-call score of the fitted dose curve at least 0.9, where 1 is the maximum)
# Summary of the method: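 Human fetal cortex-derived neural progenitor spheres (0.3 mm, GW 16-19) plated on poly-D-lysine/laminin in N2 differentiation medium and exposed from day 0 for 120 h across 7 concentrations plus solvent control. Neurite area is mean pixel area per TUBB3-positive neuron via skeletonization, analysed relative to DMSO.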
structure (smiles),measurement,setting,value
CCCCCCCCCCCCCCN(CCO)CCO,AC50,[1],62.3 µM (active)
same,AC50,[2],50 µM (active)
same,AC50,SRD5A2 (gene 6716),77.7 µM (active)
[O-]n1ccccc1=S.[O-]n1ccccc1=S.[Zn+2],outcome,[1],inactive
same,outcome,[2],inactive
same,outcome,SRD5A2 (gene 6716),inactive
CC(C)NCC(O)COc1ccc(CC(N)=O)cc1 (configuration not stated),outcome,[3],inactive
CCCCCCCC(=O)OCC(O)CO (configuration not stated),outcome,[1],inactive
same,outcome,[2],inactive
same,outcome,SRD5A2 (gene 6716),inactive
O=CN1CCOCC1,outcome,"CD69, CD69 (gene 969)",inactive
C[C@H]1O[C@@H](O[C@H]2[C@@H](O)C[C@H](O[C@H]3[C@@H](O)C[C@H](O[C@H]4CC[C@@]5(C)[C@H](CC[C@@H]6[C@@H]5C[C@@H](O)[C@]5(C)[C@@H](C7=CC(=O)OC7)CC[C@]65O)C4)O[C@@H]3C)O[C@@H]2C)C[C@H](O)[C@@H]1O,outcome,[1],inactive
same,outcome,[2],inactive
same,AC50,SRD5A2 (gene 6716),0.354 µM (active)
CN(C)CCOC(C)(c1ccccc1)c1ccccn1 (configuration not stated),outcome,[4],inactive
same,outcome,[5],inactive
same,outcome,[6],inactive
same,outcome,[7],inactive
same,outcome,[8],inactive
same,outcome,[9],inactive
same,outcome,[10],inactive
same,outcome,[11],inactive
same,outcome,[12],inactive
same,outcome,[13],inactive
COCCc1ccc(OCC(O)CNC(C)C)cc1 (configuration not stated),outcome,[4],inactive
same,outcome,[5],inactive
same,outcome,[6],inactive
same,outcome,[7],inactive
same,outcome,[8],inactive
same,outcome,[14],inactive
same,outcome,[15],inactive
same,outcome,[9],inactive
same,outcome,[10],inactive
same,outcome,[11],inactive
same,outcome,[12],inactive
same,outcome,[13],inactive
COCCOCCOCCO,outcome,[4],inactive
same,outcome,[5],inactive
same,outcome,[6],inactive
same,outcome,[7],inactive
same,outcome,[14],inactive
same,outcome,[15],inactive
same,outcome,[9],inactive
same,outcome,[10],inactive
same,outcome,[11],inactive
same,outcome,[12],inactive
same,outcome,[13],inactive
CC1(C)CCC[C@]2(C)[C@H]3CCO[C@]3(C)CC[C@@H]12,outcome,"CD69, CD69 (gene 969)",inactive
CCCCCCC(CO)CCCC (configuration not stated),outcome,"CD69, CD69 (gene 969)",inactive
Nc1ccccc1[N+](=O)[O-],outcome,[1],inactive
same,outcome,[2],inactive
same,AC50,SRD5A2 (gene 6716),50 µM (active)
